Inconclusive results are not listed. Entries that show only a call come without a potency. Activity calls are given as the source filed them. Calls come from the whole dose curve; as a rule, active = well fitted inhibition curve with a large enough effect; inconclusive = small, poorly fitted or top-dose-only effect; inactive = no such curve, though single readings can be large or run the other way.

A short description of the test: Primary qHTS for small molecule stabilizers of the endoplasmic reticulum resident proteome: Secreted ER Calcium Modulated Protein (SERCaMP) assay (AID 1508630). Summed up:
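GLuc-SERCaMP-expressing SH-SY5Y cells, pretreated 16 h with compound, are challenged with thapsigargin to empty ER calcium stores; after 4 h, coelenterazine is added directly to the medium and luminescence is imaged.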
On the technique in general: In qHTS, concentration-response curves come from the screen itself.

`CC1=C(C(N)=O)N2C(=O)[C@@H](NC(=O)Cc3ccccc3)C2SC1` (some centres undefined): the Potency result was “inactive”.
`C=C1CCC2[C@](C)(CO)[C@H](O)CC[C@@]2(C)[C@@H]1C/C=C1/C(=O)OC[C@H]1O` (some centres undefined): the Potency entry is “inactive”.
The entry for `COc1ccc([C@H]2c3cc(OC)c(OC)cc3C[C@@H](C)[C@@H]2C)cc1OC` is “inactive”; for `CN(C)C(=O)OC1=C(c2ccccc2)Sc2ccccc2-n2cccc21` it is “inactive”.
Regarding `C/C(Nc1ccc2oc(=O)ccc2c1)=C1/C(=O)CC2[C@@H]1C2(C)C` (some centres undefined), the Potency result was “inactive”.
As for `COc1c2c(cc3c1C(CC(=O)c1c(O)c(OC)c4occc4c1OC)[N+](C)(C)CC3)OCO2` (centres undefined), the entry is “inactive”; as for `CN1CCN(c2ccc(Nc3c4ccccc4nc4ccccc34)cc2)CC1`, “inactive”; as for `COc1cc2c(cc1OC)C(C(=O)c1ccc(OC)c(OC)c1O)=NCC2`, “inactive”.
As for `O=C(O)C(O)C(O)(Cc1ccc(O)cc1)C(=O)O` (centres undefined), the entry is “inactive”.
The entry for `COc1ccc(C2c3[nH]c4ccccc4c3CC3C(=O)N(CCc4ccc(OC)c(OC)c4)CC(=O)N32)cc1` (centres undefined) is “inactive”.
`COc1ccc(/C=C/c2cc(OC)c(OC)cc2CC[N+](C)(C)C)cc1`: the Potency result is “inactive”.
With `COc1ccc(/C=C/C(=O)/C=C/c2ccc(OC)cc2OC)c(OC)c1`, the Potency entry is “inactive”.
The entry for `CC1=CC(=O)C2=C(C)C[C@H](OC(=O)Cc3ccccc3)C3[C@H](OC(=O)[C@H]3C)C12` (some centres undefined) is “inactive”; for `COc1c2ccoc2nc2c(OC)c(O[C@@H]3O[C@H](C)[C@@H](O)[C@@H](O)[C@H]3O)ccc12` it is “inactive”; for `Cc1csc(-c2coc3cc(O[C@@H]4O[C@H](CO)[C@@H](O)[C@@H](O)[C@H]4O)ccc3c2=O)n1` it is “inactive”.
As for `C=C[C@]1(C)Cc2occ(C)c2C[C@H]1C(=C)C(=O)O`, the entry is “inactive”; as for `COc1c2c(cc3c1C(c1c(O)c4ccccc4oc1=O)N(C)CC3)OCO2` (centres undefined), “inactive”.
For `C=C1C[C@@]23CC4C5[C@@]6(C)C[C@H](O)C[C@@]57C2[C@H](O)[C@@H]1[C@H](O)[C@H]3[C@H]7N4C6`, the Potency entry was “inactive”.
Consider `CN[C@H]1CCc2cc(OC)c(OC)c(OC)c2-c2ccc(N[C@@H]3CCCCNC3=O)c(=O)cc21`, for which the Potency entry is “inactive”.
As for `CC(C)C1NC(C(=O)O)Cc2c1[nH]c1ccccc21` (centres undefined), the entry is “inactive”.
As for `O=C(O)C1Cc2c([nH]c3ccccc23)C(c2coc3ccccc3c2=O)N1` (centres undefined), the entry is “inactive”.
The entry for `O=C(O)c1ccc(-c2ccc3cc(C45CC6CC(CC(C6)C4)C5)c(O)cc3c2)cc1` is “inactive”; for `COc1c2c(nc3occc13)C(CC=C(C)C)(OC)C(=O)C=C2` (centres undefined) it is “inactive”.
Regarding `O=C(O)C1CC[C@@](C(=O)O)(c2ccccc2)c2ccccc21` (some centres undefined), the Potency entry is “inactive”.

(Values after PubChem BioAssay (NCATS).)
